From PubChem
TROY NFkB inh – TROY signaling inhibition | Q293 LMP1-TROYcd NF-kB luciferase reporter, 4 h | inhibition, % at 10 µM | hit rate 0.98% among 360,000 | AID 1347056;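 active = compounds whose plate-normalised and pattern-corrected inhibition of the luciferase reporter signal at the single screening dose is 50% or more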
TRAIL sens C8 – caspase-8 TRAIL sensitization. NB7+C8 cells + TRAIL, ATPlite viability luminescence. inhibition (viability loss, TRAIL sensitization), % at 10 µM. hit rate 1% among 360,000. AID 624354;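 active = compounds causing at least 50% loss of cell viability in the single-dose screen, relative to plate controls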
aSyn UTR inh – MLPCN primary screen, SNCA 5' untranslated region; alpha-synuclein 5'UTR reporter, inhibitor activity; inhibition, % (tested at 7.5 µM); hit rate 0.82% among 300,000; in the data active = inhibition above about 60%;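 also: H4 neuroglioblastoma cells stably carrying SNCA 5'UTR luciferase fusion; 0% = DMSO wells and 100% = positive control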
HSP90 refold inh – HSP90 refolding inhibition in rabbit reticulocyte lysate; luciferase refolding luminescence, 3 h; hit rate 0.91% among 290,000; inhibition, % at 5.6 µM;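 active = inhibition above the screen-wide mean plus 3 SD, computed separately per campaign, cut at about 16% in these data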;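 also: 0% = DMSO wells and 100% = 60 µM geldanamycin wells; inhibitors lower the luminescence because luciferase stays unfolded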
HIF-2a block – HIF-2a inhibition | hit rate 0.72% among 360,000 | AID 624352 | inhibition, % at 18.8 µM | 786-0 RCC cells HIF-2a reporter, luciferase luminescence, overnight;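 active = inhibition of the luminescence signal of 40% or more relative to plate controls, in a single-dose primary screen at 18.75 µM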
TWEAK Fn14 block – TWEAK-Fn14 signaling inhibition | TWEAK-stimulated Fn14 reporter cells, luciferase luminescence, 8 h | inhibition, % at 10 µM | hit rate 2% among 360,000; in the data active = inhibition above about 50%
An asterisk follows results filed as active. Most compounds without a hit are left out; they make up all but 3.9% or so of the library.

CC(C)(C)S(=O)N1Cc2ccc(CO)cc2[C@@H]1CCO (stereo partly drawn) was read as TROY NFkB inh -2, TRAIL sens C8 -4, HIF-2a block 6 and TWEAK Fn14 block 0.
Screening CC(C)CC(N)c1csc(Nc2cc(Oc3ccccc3)ncn2)n1 (stereo not drawn) returned TROY NFkB inh 17, TRAIL sens C8 18, HIF-2a block 5 and TWEAK Fn14 block -21.
O=C(c1ccccc1)c1cc([N+](=O)[O-])ccc1N1CCOCC1 was read as TROY NFkB inh 17, TRAIL sens C8 11, aSyn UTR inh 101*, HSP90 refold inh -5, HIF-2a block 26 and TWEAK Fn14 block -13.
Screening CCC1CCCCN1C(=O)c1ccc(OC2CCN(Cc3ccccn3)CC2)cc1 (stereo not drawn) returned TROY NFkB inh 6, TRAIL sens C8 21, aSyn UTR inh -1, HSP90 refold inh -1, HIF-2a block -4 and TWEAK Fn14 block -1.
Screening CC1(NC(=O)CCNC(=O)c2ccc(C(C)(C)C)cc2)CCS(=O)(=O)C1 (stereo not drawn) returned TROY NFkB inh 17, TRAIL sens C8 1, HIF-2a block 4 and TWEAK Fn14 block -1.
For CCc1nc2ccc(C(=O)NCc3ccc4c(c3)OCO4)cn2c1N(C)Cc1ccc(OC)cc1 the results were TROY NFkB inh 20, TRAIL sens C8 -4, HIF-2a block 22 and TWEAK Fn14 block -6.
Screening O=c1c(Cc2ccc(Cl)cc2Cl)c(O)ccn1Cc1ccc(Cl)cc1 returned TROY NFkB inh 51*, TRAIL sens C8 -10, aSyn UTR inh 5, HSP90 refold inh 2, HIF-2a block 12 and TWEAK Fn14 block -3.
Screening O=S1(=O)CC(N2CCC(c3ccccc3)CC2)CN1Cc1ccccc1 (stereo not drawn) returned TROY NFkB inh -2, TRAIL sens C8 -11, HIF-2a block -10 and TWEAK Fn14 block 3.
Screening CC(C)[C@@H](NC(=O)OC(C)(C)C)c1cc(C(=O)c2c(-c3ccccc3)[nH]c3ccccc23)c(N)s1 returned TRAIL sens C8 1 and HIF-2a block 11.
Screening O=C(Nc1ccc(OCC(=O)N2CCOCC2)cc1)c1ccccc1Cl returned TROY NFkB inh -40, TRAIL sens C8 83*, aSyn UTR inh -12, HSP90 refold inh 13, HIF-2a block -90 and TWEAK Fn14 block -13.
CC(C)(C)NC(=O)CN(C(=O)CCC(=O)Nc1nccs1)c1ccc2c(c1)OCCO2 was read as TROY NFkB inh 2, TRAIL sens C8 3, aSyn UTR inh -5, HSP90 refold inh 1, HIF-2a block 9 and TWEAK Fn14 block 12.
O=C(/C=C/c1ccco1)Nc1ccccc1C(=O)O was read as TROY NFkB inh -43, TRAIL sens C8 48*, aSyn UTR inh -117, HSP90 refold inh 7, HIF-2a block -170 and TWEAK Fn14 block -8.
For CCCCNC(=O)C1(C)CCN1C(=O)c1ccc(OC)c(C(F)(F)F)c1 (stereo not drawn) the results were TROY NFkB inh -6, TRAIL sens C8 -12, HIF-2a block 0 and TWEAK Fn14 block 12.
Screening Cc1ccc(Sc2cc(NCCCO)c([N+](=O)[O-])c3nonc23)cc1 returned TROY NFkB inh 21, TRAIL sens C8 -13, aSyn UTR inh -17, HSP90 refold inh 5, HIF-2a block -20 and TWEAK Fn14 block 55*.
For COc1ccc(Nc2nc(N)c(C(=O)c3ccc(F)cc3)s2)cc1 the results were TROY NFkB inh -15, TRAIL sens C8 6, aSyn UTR inh 70*, HSP90 refold inh 1, HIF-2a block -109 and TWEAK Fn14 block 17.
COc1ccc2c(c1)Cc1sc(NC(=O)c3ccco3)nc1-2 was read as TROY NFkB inh -5, TRAIL sens C8 -12, aSyn UTR inh -265, HSP90 refold inh -2, HIF-2a block -222 and TWEAK Fn14 block -3.
`CCOc1cc(/C=C2\CN(C)C/C(=C\c3ccc(O)c(OCC)c3)C2=O)ccc1O` gave TROY NFkB inh 28, TRAIL sens C8 -7, aSyn UTR inh 96*, HSP90 refold inh 10, HIF-2a block 92* and TWEAK Fn14 block 104*.
`Cc1ccc(-n2nc(C)c3c(=O)[nH]c(C(F)(F)F)nc32)cc1` gave aSyn UTR inh -1 and HSP90 refold inh -1.
